This is part of a sample that, as a whole, favours compounds with a hit. Of some 83,000 tested, about 20% had one in any assay.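 Activity criterion: percent growth below 10, measured after cells in 96-well plates were exposed to a single compound concentration for 48 hours.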 A number with no mark means an inactive call. Active and inactive are the calls of the source.

Common to all, as to experiment: NCI-60 one-dose screen, 48 h (100 = growth as untreated, 0 = no growth, -100 = all killed)
What all share (settings): 10 µM unless noted

Experiment [1] relates to HCT-15 colon.
Experiment [2] relates to HT29 colon.
Experiment [3] deals with SNB-75 CNS.
The subject of experiment [4] is SNB-19 CNS.
The subject of experiment [5] is U251 CNS.
Experiment [6] has as its system PC-3 prostate.
In experiment [7] the test system is SK-MEL-5 melanoma.
For experiment [8], the system named is UACC-62 melanoma.
Experiment [9] concerns LOX IMVI melanoma.
The subject of experiment [10] is SK-MEL-28 melanoma.
Experiment [11] concerns SK-MEL-2 melanoma.
The subject of experiment [12] is EKVX NSCLC.
The test system of experiment [13] is SN12C renal.
For experiment [14], the system named is UO-31 renal.
Experiment [15] deals with TK-10 renal.
The test system of experiment [16] is ACHN renal.
Experiment [17] deals with CAKI-1 renal.
Experiment [18] concerns A498 renal.
Experiment [19] has as its system CCRF-CEM leukemia.
Experiment [20] relates to MOLT-4 leukemia.

On to `Cc1cc(=O)oc2cc(Oc3nc(-c4ccccc4)cn4c(-c5ccccc5)cnc34)ccc12`, for which the growth is 68.6% in experiment [1]; 53.2% in [2]; -1.39% (active) in experiment [3]; 64.4% in experiment [4]; 67.3% in experiment [5]; 39.2% in experiment [6]. Also, the growth in experiment [7] was 38.3%; in experiment [8] it was 81.4%; in [9], 56.4%; in experiment [10] it was 67.6%; in experiment [11] it was 51.9%; in experiment [12], 66.8%. Besides, the growth is 67.6% in experiment [13]; 40.8% in experiment [14]; 80.5% in experiment [15]; 48.6% in experiment [16]; 85.2% in experiment [17]; 9.88% (active) in experiment [18]. The growth was 77.6% in experiment [19] and 58.5% in experiment [20].

In the case of `CC(C)n1cc(C2=C(c3cccc4ccccc34)C(=O)NC2=O)c2cc(Br)ccc21`, the growth in [1] was 43.1%; in [2], 43.1%; in [3], 38.6%; in [4], 82.6%; in [5] it was 60.4%; in [6], 57.8%. Further, the growth in [7] is -0.736% (active); in [8], 60%; in [9], 1.07% (active); in experiment [10], 90.7%; in experiment [11] it was 73.8%; in [12], 85%. In addition, the growth is 75.4% in experiment [13]; 58% in experiment [14]; 109% in experiment [15]; 53.8% in [16]; 27.9% in experiment [17]; -8.37% (active) in experiment [18]. Moreover, the results for the growth in experiment [19] and in experiment [20] were 52.8% and 49%, respectively.

For `CC(C)(C)n1cc(-c2ccnc(NCCNS(=O)(=O)c3ccc(C(F)(F)F)cc3)c2)c(-c2ccccc2)n1`, the growth in experiment [1] was 75.6%; in [2], 53.7%; in [3] it was 80.9%; in [4] it was 101%; in experiment [5] it was 75.4%; in experiment [6] it was 65.8%. The growth in experiment [7] was 80.7%; in experiment [8], 80.9%; in [9], 93.1%; in experiment [10] it was 100%; in [11] it was 105%; in experiment [12], 73.9%. Also, the growth in [13] is 86%; in [14] it was 58.9%; in experiment [15] it was 104%; in [16], 102%; in [17], 90.6%; in [18] it was 61.7%. The growth in experiment [19] is 74.6%; in experiment [20], 72.2%.

As to `CCN1C(=O)N(CC)C2C1NC(=S)N2/N=C/C=C/c1ccccc1` (stereo not given), the growth is 12.4% in experiment [1]; 3.6% (active) in [2]; 42.2% in experiment [3]; 19.5% in experiment [4]; 15.5% in [5]; 20.6% in [6]. For the same molecule, the growth in experiment [7] was -30% (active); in experiment [8], 23%; in experiment [9] it was 14.3%; in experiment [10], 61%; in experiment [11], 10.6%; in experiment [12], 27.8%. Moreover, the growth in [13] was 26.2%; in [14], 40.7%; in [15], 49.6%; in experiment [16] it was 22.8%; in experiment [17], 27.2%; in experiment [18] it was -6.35% (active). Moreover, the growth is 2.75% (active) in [19] and 8.08% (active) in [20].

Turning to `Cc1ccc(S(=O)(=O)N(CCC(=O)O)c2ccccc2)cc1`, the growth is 102% in experiment [1]; 110% in experiment [2]; 118% in experiment [3]; 109% in experiment [4]; 102% in [5]; 101% in [6]. The growth in experiment [7] is 112%; in [8], 104%; in experiment [9], 97.3%; in experiment [10], 119%; in [11] it was 109%; in experiment [12], 108%. For the same molecule, the growth in experiment [13] is 109%; in experiment [14], 106%; in [15], 119%; in experiment [16], 106%; in experiment [17] it was 93.9%; in [18], 81.3%. Also, the growth in experiment [19] is 94.4%; in experiment [20], 106%.

For the molecule `Oc1ccc(C2OCCO2)c2cccnc12`, the growth in experiment [1] is 32%; in experiment [2], 78.3%; in experiment [3] it was 80.6%; in experiment [4], 64.4%; in experiment [5], 27.4%; in experiment [6], 32%. In addition, the growth in experiment [7] is 48.4%; in experiment [8] it was 51.4%; in [9] it was 38.4%; in experiment [10], 63.4%; in experiment [11], 70.4%; in experiment [12], 78.4%. Further, the growth was 49.1% in experiment [13]; 45% in experiment [14]; 95.5% in [15]; 67.5% in experiment [16]; 105% in experiment [17]; 88.2% in experiment [18]. Moreover, the growth is 13.5% in experiment [19] and 20.5% in [20].

As for `O=C1CC2C=CCN2C=C1NC(=O)c1ccccc1` (stereo not given), the growth in experiment [1] is 100%; in experiment [2], 97.9%; in experiment [3] it was 96.8%; in experiment [4], 108%; in [5], 97.2%; in [6], 99.7%. Also, the growth in [7] was 100%; in experiment [8], 109%; in [9] it was 99.3%; in [10], 103%; in experiment [11] it was 118%; in experiment [12] it was 94.6%. Besides, the growth was 99.5% in experiment [13]; 98.2% in experiment [14]; 93.5% in [15]; 104% in experiment [16]; 101% in experiment [17]; 102% in experiment [18]. For the same molecule, the growth was 109% in [19] and 96.3% in experiment [20].

For the origin of these results see PubChem BioAssay (NCI).
